Measurements from article PMC10726135, “HNF4α isoforms regulate the circadian balance between carbohydrate and lipid metabolism in the liver”.
Whole data set: some 18,000 sequences, median “log2 normalized intensity” near 0.36, cut for the highest 2% near 7.3. The sample holds the highest values, similar sequences and a random draw of the others, so the mix is not that of the screen.

Target: T1, HNF4alpha8 (COS-7 nuclear extract) (Homo sapiens, UniProt P41235-5 1-452)
T1 sequence: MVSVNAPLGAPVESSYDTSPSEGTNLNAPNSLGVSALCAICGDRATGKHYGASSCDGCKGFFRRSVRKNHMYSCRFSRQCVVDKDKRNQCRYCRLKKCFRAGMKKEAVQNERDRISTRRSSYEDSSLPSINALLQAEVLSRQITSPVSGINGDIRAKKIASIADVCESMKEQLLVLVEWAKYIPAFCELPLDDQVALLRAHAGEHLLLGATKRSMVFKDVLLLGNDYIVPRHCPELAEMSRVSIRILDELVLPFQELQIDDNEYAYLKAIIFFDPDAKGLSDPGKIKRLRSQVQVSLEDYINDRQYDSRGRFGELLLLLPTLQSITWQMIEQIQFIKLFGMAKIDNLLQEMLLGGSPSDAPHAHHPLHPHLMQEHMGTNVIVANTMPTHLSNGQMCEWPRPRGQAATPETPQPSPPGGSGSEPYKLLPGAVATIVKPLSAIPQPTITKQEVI
Experiment: protein-binding microarray; COS-7 nuclear extract on double-stranded Agilent 4x180k PBM; binding buffer, salt, pH and temperature not given in the material; high values mean tight binding
Conditions: chain copies: 2; label: 3' end of strand 1 on the slide; dsDNA, one strand shown
Procedure, shortened: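 Binding signal is the background-corrected, normalized gProcessedSignal calculated by Agilent software. It was measured by applying nuclear extracts of COS-7 cells transiently transfected with a human HNF4α isoform expression vector to a custom Agilent SurePrint G3 4x180k array of ~44,000 double-stranded ~60-nt test sequences in quadruplicate, then imaging bound HNF4α on an Agilent G2565CA scanner at 2-µm resolution.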

Sequence	binding signal [log2 normalized intensity]
ACATTAATCAGTCGCGTATCTGACTTTATCGCCTAGGGAGATTAGAGTATCGGTCGA	0.606
TCACTGACCTCTGCCCTACTGTATATCCTGGCCTAGGGAGATTAGAGTATCGGTCGA	2.89
GGCTAGACTTTAACCCCCTTGTCTTCCTCAGCCTAGGGAGATTAGAGTATCGGTCGA	4.16
ACAAAGAAATGTAACCTTTGGCCAATTGCAGCCTAGGGAGATTAGAGTATCGGTCGA	5.13
ATAGCGCCCACACTGCCCATCCCCACTGAAGCCTAGGGAGATTAGAGTATCGGTCGA	3.12
ATTATGGTAGGCAGCCTCTGAGATGGACTCGCCTAGGGAGATTAGAGTATCGGTCGA	3.96
AAGACAGGGGCTATTTCTGACCTTTGCACCGCCTAGGGAGATTAGAGTATCGGTCGA	10.2
AAACTTATCTTGTGACCTTTGACTCATTATGCCTAGGGAGATTAGAGTATCGGTCGA	7.16
CCTAAGCCTTATTATCTGCTTTTATGACCTGCCTAGGGAGATTAGAGTATCGGTCGA	3.51
GTGGACTTTGTCCTGTGGGCTGTAAAAATCGCCTAGGGAGATTAGAGTATCGGTCGA	5.73
TGCAGCAAAACTTTAGGACTTTGAACCTTGGCCTAGGGAGATTAGAGTATCGGTCGA	9.2
TTGTGAGTCCAAAGGTCAGCCGGGGAAGGTGCCTAGGGAGATTAGAGTATCGGTCGA	7.55
TGTGAAGAGTGTGGACTTTCACCTCCACCAGCCTAGGGAGATTAGAGTATCGGTCGA	6.7
TGGCTGGCGGCTAGTGTACAGGTGACCTTTGCCTAGGGAGATTAGAGTATCGGTCGA	7.84
GGGATGGACTTTGGCCCTCAGCCCAATGTGGCCTAGGGAGATTAGAGTATCGGTCGA	7.1
AAGCACATACTTCTTCCTGTTTGACCTTCGGCCTAGGGAGATTAGAGTATCGGTCGA	5.61
GGTTCTTCCACGACTCCCCCGCTCACCCCTGCCTAGGGAGATTAGAGTATCGGTCGA	5.08
GCCTCCATTAATTAACCTTTGAGCTGGGTGGCCTAGGGAGATTAGAGTATCGGTCGA	5.22
ATTAGCTTCTGTTCAGGAGTTGTCTGTCCAGCCTAGGGAGATTAGAGTATCGGTCGA	1.39
GTTAGAACAAAGTCCAAATTCCTAACTATGGCCTAGGGAGATTAGAGTATCGGTCGA	4.38
AACACCAGCAACCGCCTACCTTTGGACTTCGCCTAGGGAGATTAGAGTATCGGTCGA	6.25
GCTTGAGCGAGACAGCGGGTGTTTCTGGGAGCCTAGGGAGATTAGAGTATCGGTCGA	0.72

Sequence	binding signal [log2 normalized intensity]
TTCCTGCATTAACATCAACATGGACTTTGAGCCTAGGGAGATTAGAGTATCGGTCGA	9.28
TTGACCTTCGAACCCTTGCCATTTACATCAGCCTAGGGAGATTAGAGTATCGGTCGA	6.21
TTTATCCTTTTTTGAAGGTTAAAGTCCATTGCCTAGGGAGATTAGAGTATCGGTCGA	7.82
CCCATCGACCTTTGCTCCCGACTCTGAGGCGCCTAGGGAGATTAGAGTATCGGTCGA	5.95
TTTGGCCCCCAGAGCCCCGTGTCTCCCTACGCCTAGGGAGATTAGAGTATCGGTCGA	4.89
GTGTGACCTTTGCCTTCTTGACATCTCTCTGCCTAGGGAGATTAGAGTATCGGTCGA	5.21
GACATCTGGAAATGTTTGTAGGGACTTTGAGCCTAGGGAGATTAGAGTATCGGTCGA	5.1
CTGAGACAACACTCAGGATACCTAAGCCCCGCCTAGGGAGATTAGAGTATCGGTCGA	1.33
GGAATCTTGCCCTGTCGCCCAGGCTGGAATGCCTAGGGAGATTAGAGTATCGGTCGA	1.58
AGTGCCATGTAATCAAACTGAACTTTGAAAGCCTAGGGAGATTAGAGTATCGGTCGA	4.48
TTGATTTAACATTTGTGATCTGGCACAAATGCCTAGGGAGATTAGAGTATCGGTCGA	0.366
CGCATCTGAAGATAAGAGAAGTTGCTCTTTGCCTAGGGAGATTAGAGTATCGGTCGA	2.63
TAACTTACAGTGCACTTTGACCGCTCATTTGCCTAGGGAGATTAGAGTATCGGTCGA	6.77
GGACAAAGTTCCCCGGGCAGCTGTGTTTGCGCCTAGGGAGATTAGAGTATCGGTCGA	0.702
CCATCCTACAGGGTATGAATTTAACCTTTGGCCTAGGGAGATTAGAGTATCGGTCGA	4.92
AAATGAAGTGGTATCCTGCAGTCAGTCTGAGCCTAGGGAGATTAGAGTATCGGTCGA	-0.508
CCGTTAGCCAATATTTGCAAGGCTGTTGGCGCCTAGGGAGATTAGAGTATCGGTCGA	-0.823
ATCACTGAAGCGACCCCTCGAGGCAACCTTGCCTAGGGAGATTAGAGTATCGGTCGA	1.75
TTTCTTAATTGCCCTTTGCCCTTTGCCCAAGCCTAGGGAGATTAGAGTATCGGTCGA	8.84
TCAGTTGCAGAAAAACAGGTTCTGCAACACGCCTAGGGAGATTAGAGTATCGGTCGA	0.876
GGGTATGAATTTAACCTTTGCTCTCTGAAAGCCTAGGGAGATTAGAGTATCGGTCGA	6.63
ATCTCCAAACGAGACTTTGGACTTTGGACTGCCTAGGGAGATTAGAGTATCGGTCGA	11.9

Sequence	binding signal [log2 normalized intensity]
AAATACCCTCTTTAGGGTAGCCTGGGTTAAGCCTAGGGAGATTAGAGTATCGGTCGA	0.844
CTTTGCCCTCCCTAAATCCAGAGGTATTTGGCCTAGGGAGATTAGAGTATCGGTCGA	2.04
CTTTAGGACTTTGAACCTTGGGTCTGTAATGCCTAGGGAGATTAGAGTATCGGTCGA	6.82
TTGTGGCAGTGAGAACAGGTTCATTCTTTAGCCTAGGGAGATTAGAGTATCGGTCGA	0.687
GTGTCAACATGGACTTTGTTGTTTGCCTCTGCCTAGGGAGATTAGAGTATCGGTCGA	4.08
CTTTGGACTTGAATTATCCTTATGGTCTCTGCCTAGGGAGATTAGAGTATCGGTCGA	0.611
CATAGCAAGAGTGACCTTTGCTCCAGTTCCGCCTAGGGAGATTAGAGTATCGGTCGA	8.19
GGGCAGGGTCAGAACCTGCCCATGACCTTTGCCTAGGGAGATTAGAGTATCGGTCGA	6.45
TATACCTGTACACTTACAAGTGTACAAAGGGCCTAGGGAGATTAGAGTATCGGTCGA	2.96
GGAATTTGGACTTCAGCCCAGGCTGATTATGCCTAGGGAGATTAGAGTATCGGTCGA	4.7
TGGTATGCTAGAGTACTTGGACTTTAACCTGCCTAGGGAGATTAGAGTATCGGTCGA	9.56
GCAGAGGGACAACTGAGTTACGTAATGTGTGCCTAGGGAGATTAGAGTATCGGTCGA	0.932
CTTTATACCTGTACGTTACTCTGTACCTCGGCCTAGGGAGATTAGAGTATCGGTCGA	1.8
AGTCAATCCCGTGGACTTTGCCTGCCCATCGCCTAGGGAGATTAGAGTATCGGTCGA	5.08
CCACTTTGAATCAGGAGAGCATCTGAGTGTGCCTAGGGAGATTAGAGTATCGGTCGA	0.742
ACCCCTGAATAGGTCTTGGAATGTGACGGCGCCTAGGGAGATTAGAGTATCGGTCGA	1.5
AGATCAGATGGGGTGAACTTTGGACCACATGCCTAGGGAGATTAGAGTATCGGTCGA	8.04
GTCATAATTTGATCCAGTGTGCAAATGTGTGCCTAGGGAGATTAGAGTATCGGTCGA	2.05
ATAGACTGTCCCTCAGTGTGGGACTTTGGTGCCTAGGGAGATTAGAGTATCGGTCGA	3.52
TGGGGACCTTTGGGCTCTGACCCGAAGGGTGCCTAGGGAGATTAGAGTATCGGTCGA	2.6
CTTGTGTAATAACGAGACCTTAGCCCTGAAGCCTAGGGAGATTAGAGTATCGGTCGA	-0.451
GTTATCTATGGAACATGGACTTTGAACCTCGCCTAGGGAGATTAGAGTATCGGTCGA	10.9

Sequence	binding signal [log2 normalized intensity]
TCAGGAGCCCCACAGAGCAAAGGTCATGCAGCCTAGGGAGATTAGAGTATCGGTCGA	6.34
ATTTGACCCTTGGCCAGGTGCAGTGGCTCAGCCTAGGGAGATTAGAGTATCGGTCGA	3.54
CGACCTCCCCGTCACCCTCCCCGCCACCCCGCCTAGGGAGATTAGAGTATCGGTCGA	7.01
TTTTAAATACCTTTTTGGGACTGATAACTTGCCTAGGGAGATTAGAGTATCGGTCGA	1.23
AGTGCTGCATGCAAAAAGGCTGACCTTTGAGCCTAGGGAGATTAGAGTATCGGTCGA	8.62
CTTATCTACTTTAAGATTTGACCCTTGGCCGCCTAGGGAGATTAGAGTATCGGTCGA	7.78
CCCCTCAGTTTTTCTCTTTTGACCTTTGGAGCCTAGGGAGATTAGAGTATCGGTCGA	9.54
AGTTTTGCAACATACTGAAAAAGGGTTGTGGCCTAGGGAGATTAGAGTATCGGTCGA	1.23
ACAGTAGACTTTTTTTTTCTTAATTGCCCTGCCTAGGGAGATTAGAGTATCGGTCGA	3.18
CACTGGGGTCATGGAGCTGGAGGGCAAAGGGCCTAGGGAGATTAGAGTATCGGTCGA	4.08
AAGATAATGGGTCCGAAGGTCAGCTGACCAGCCTAGGGAGATTAGAGTATCGGTCGA	5.57
CTGTGCTTTGTTTACTTAACCTTTGATCATGCCTAGGGAGATTAGAGTATCGGTCGA	7.84
TCACACAAATGGATCTTTCTTCAAAAAGAGGCCTAGGGAGATTAGAGTATCGGTCGA	-0.0678
AGGAGGAGGTTCCTGGAACTCTGACCTTTGGCCTAGGGAGATTAGAGTATCGGTCGA	6.98
GCTTGTTCTCTCCCCCAACCCCACCTTCATGCCTAGGGAGATTAGAGTATCGGTCGA	4.61
GTCTGTTGACCTTTGGCCAAGGGCAGTGTTGCCTAGGGAGATTAGAGTATCGGTCGA	7.73
TATGTGCTGACTGACTCCTGTTACTTCCACGCCTAGGGAGATTAGAGTATCGGTCGA	0.0957
GACAGCTGGGCCCTGCCTGACCTGCCCTTTGCCTAGGGAGATTAGAGTATCGGTCGA	5.01
CAGTCACAGCAGTGGACTTTGACCTTGGCAGCCTAGGGAGATTAGAGTATCGGTCGA	9.69
CCGCAGTGGGAGAGCAAGGGTCAAGGGTCAGCCTAGGGAGATTAGAGTATCGGTCGA	7.52
ACACACAATAAGGACTTTGGACCGTCTTGTGCCTAGGGAGATTAGAGTATCGGTCGA	8.19
TTTCTGCTCTCAACTAGAGATAAACTTTTGGCCTAGGGAGATTAGAGTATCGGTCGA	0.481
